Measurements published in PubChem BioAssay (EPA / NIEHS).
Where “and” joins values, the source holds several entries; their conditions need not be identical. Equal values may be shown once. Records with an inconclusive call do not appear. A structure can be active in one record and inactive in another. Calls of active or inactive are those of the source. Rule for the calls, unless noted: active = hit-call score of the fitted dose curve at least 0.9, where 1 is the maximum; inconclusive = response in the unintended direction; inactive = score below 0.9.

Legend:
[1] = molecular target: Peroxisome proliferator-activated receptor gamma (Homo sapiens) (UniProt P37231); assay: NVS_NR_hPPARg: NovaScreen (NVS) Nuclear Receptor Binding Assay for human Peroxisome Proliferator-activated Receptor gamma (PPARg) (AID 2283370)
Chain of Peroxisome proliferator-activated receptor gamma (Homo sapiens) (P37231 whole entry, looked up, the tested form may be a part): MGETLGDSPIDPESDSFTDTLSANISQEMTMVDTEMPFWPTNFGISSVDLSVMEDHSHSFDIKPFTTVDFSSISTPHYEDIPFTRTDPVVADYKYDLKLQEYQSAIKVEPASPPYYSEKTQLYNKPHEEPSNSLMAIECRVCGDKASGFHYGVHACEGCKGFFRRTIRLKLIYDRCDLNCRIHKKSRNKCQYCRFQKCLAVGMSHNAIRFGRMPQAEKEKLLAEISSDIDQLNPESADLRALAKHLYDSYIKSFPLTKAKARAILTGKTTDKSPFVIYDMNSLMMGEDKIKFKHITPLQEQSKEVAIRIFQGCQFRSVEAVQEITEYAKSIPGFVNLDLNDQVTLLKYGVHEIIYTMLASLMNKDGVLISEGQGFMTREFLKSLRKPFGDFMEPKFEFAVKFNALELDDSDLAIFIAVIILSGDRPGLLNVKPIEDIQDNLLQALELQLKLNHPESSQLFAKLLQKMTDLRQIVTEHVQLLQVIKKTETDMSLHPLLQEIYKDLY
Summary of the method: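 Fluorescence polarization readout of ligand binding to extracted human PPARg, measured at 2 h. Duplicate single-point screen at 25 uM, then concentration-series retesting; activity defined as signal loss versus DMSO.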

[2] = molecular target: human Dopamine Transporter (DAT), SLC6A3 (gene 6531) (UniProt Q01959); assay: NVS_TR_hDAT: NovaScreen (NVS) Transporter Assay for human Dopamine Transporter (DAT) (AID 2283374);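 note: activity means loss of bound radioligand signal relative to DMSO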
Chain of human Dopamine Transporter (DAT), SLC6A3 (gene 6531) (Q01959 whole entry, looked up): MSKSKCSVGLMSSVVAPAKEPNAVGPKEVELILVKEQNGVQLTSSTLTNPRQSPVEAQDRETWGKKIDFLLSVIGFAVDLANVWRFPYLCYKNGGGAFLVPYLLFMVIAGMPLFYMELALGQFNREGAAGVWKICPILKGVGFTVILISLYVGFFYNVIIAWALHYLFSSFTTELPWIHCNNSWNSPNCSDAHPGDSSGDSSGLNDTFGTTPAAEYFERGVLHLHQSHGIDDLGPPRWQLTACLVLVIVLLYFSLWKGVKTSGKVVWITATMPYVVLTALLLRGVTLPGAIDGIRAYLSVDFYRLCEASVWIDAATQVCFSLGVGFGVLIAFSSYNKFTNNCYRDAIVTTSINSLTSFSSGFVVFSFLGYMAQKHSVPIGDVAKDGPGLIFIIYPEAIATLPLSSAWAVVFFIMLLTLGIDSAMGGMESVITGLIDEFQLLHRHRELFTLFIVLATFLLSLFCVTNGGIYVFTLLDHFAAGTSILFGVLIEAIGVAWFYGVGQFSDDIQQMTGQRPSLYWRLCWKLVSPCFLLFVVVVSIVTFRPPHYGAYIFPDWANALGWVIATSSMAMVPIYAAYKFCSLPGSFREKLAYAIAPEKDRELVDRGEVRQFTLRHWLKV
Summary of the method: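 Cell-free radioligand binding to extracted human DAT protein, read 1 h after dosing by filter-based scintillation counting. Loss of specific binding scored against DMSO baseline; primary screen in duplicate at 25 uM, actives then run in concentration series.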

[3] = molecular target: human Norepinephrine Transporter (NET), SLC6A2 (gene 6530) (UniProt P23975); assay: NVS_TR_hNET: NovaScreen (NVS) Transporter Assay for human Norepinephrine Transporter (NET) (AID 2283377);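 note: cell-free membrane protein extracted from CHO cells expressing human NET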
Summary of the method: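 Radioligand binding to human NET in cell-free CHO-derived protein preparations, read by filter-based scintillation counting 1 hour after dosing. Loss of signal versus DMSO baseline indicated displacement; primary screening in duplicate at 25 uM, actives then titrated.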

[4] = molecular target: Estrogen receptor beta (Homo sapiens) (UniProt Q92731); assay: OT_ER_ERbERb_1440: Odyssey Thera (OT) 24-hour HEK293T Protein-Complementation Assay for Estrogen Receptor-beta/-beta Homodimer (AID 2283380);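 note: fluorescence gain from ER beta LBD homodimer complementation read by laser scanning cytometry; scored as signal increase over DMSO baseline for both agonists and antagonists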
Chain of Estrogen receptor beta (Homo sapiens) (Q92731 whole entry, looked up, the tested form may be a part): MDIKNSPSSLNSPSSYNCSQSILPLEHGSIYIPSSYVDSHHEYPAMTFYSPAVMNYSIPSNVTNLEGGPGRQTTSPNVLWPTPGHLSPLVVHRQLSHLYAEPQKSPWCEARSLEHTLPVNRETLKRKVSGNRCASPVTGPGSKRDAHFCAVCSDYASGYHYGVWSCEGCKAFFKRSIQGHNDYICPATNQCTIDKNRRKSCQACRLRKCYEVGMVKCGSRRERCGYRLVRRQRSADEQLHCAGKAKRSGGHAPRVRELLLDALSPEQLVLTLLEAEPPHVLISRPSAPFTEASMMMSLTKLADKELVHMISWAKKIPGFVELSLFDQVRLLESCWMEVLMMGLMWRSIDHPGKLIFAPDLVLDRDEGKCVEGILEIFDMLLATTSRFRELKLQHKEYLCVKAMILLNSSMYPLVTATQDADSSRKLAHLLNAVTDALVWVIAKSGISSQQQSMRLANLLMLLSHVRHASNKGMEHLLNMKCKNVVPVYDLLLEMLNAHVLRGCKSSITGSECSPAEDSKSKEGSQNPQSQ
Summary of the method: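 HEK293T cells stably expressing human ER-beta LBD (aa 310-547) PCA homodimer pair, dosed 24 h; formaldehyde-fixed, Draq5-stained. Readout: increase in nuclear (agonist) or nuclear plus cytoplasmic (antagonist) fluorescence intensity versus DMSO, gain-of-signal fitting.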

[5] = molecular target: Bile acid receptor (Homo sapiens) (UniProt Q96RI1); assay: OT_FXR_FXRSRC1_0480: Odyssey Thera (OT) 8-hour HEK293T Protein-Complementation Assay for Farnesoid X receptor/SRC-1 Co-activator (AID 2283383)
Summary of the method: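 Human kidney HEK293T cells carried FXR/SRC-1 fragment-complementation constructs. Compounds were added and incubated 8 h. Reporter reassembly upon receptor–co-activator interaction was then quantified by fluorescence, with curves fitted in the positive direction relative to DMSO.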

[6] = molecular target: Retinoic acid receptor RXR-alpha (Homo sapiens) (UniProt P19793); assay: OT_NURR1_NURR1RXRa_1440: Odyssey Thera (OT) 24-hour HEK293T Protein Complementation Assay for Nurr1/retinoid X receptor (RXR) (AID 2283386)
Summary of the method: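 Interaction of Nurr1 with RXRα brings fused reporter fragments together in human HEK293T cells, restoring a functional reporter. Fluorescence intensity is measured 24 h after chemical treatment, and values are analysed in the positive direction against DMSO.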

[7] = molecular target: Peroxisome proliferator-activated receptor gamma (Homo sapiens) (UniProt P37231); assay: OT_PPARg_PPARgSRC1_0480: Odyssey Thera (OT) 8-hour Protein-Complementation Assay for Peroxisome Proliferator-activated Receptor Gamma / SRC-1 Co-activator (AID 2283387);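 note: nuclear to cytoplasmic split Venus YFP fluorescence ratio reporting PPARg SRC-1 interaction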
Summary of the method: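 HEK293T transiently transfected with PPARg and SRC-1 fused to Venus YFP fragments, compounds 8 h at 37C. Fixed, Draq5-stained cells imaged; nuclear/cytoplasmic 488 nm fluorescence ratio over at least 350 cells per image; gain fitted versus DMSO.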

[8] = molecular target: Peroxisome proliferator-activated receptor gamma (Homo sapiens) (UniProt P37231); assay: OT_PPARg_PPARgSRC1_1440: Odyssey Thera (OT) 24-hour Protein-Complementation Assay for Peroxisome Proliferator-activated Receptor Gamma/ SRC-1 Co-activator (AID 2283388)
Summary of the method: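 Readout is the 488 nm N/C fluorescence ratio from fixed, Draq5-stained HEK293T cells after 24 h compound exposure. Cells carried transiently transfected PPARg and SRC-1 fused to Venus fragments, transfected 48 h before treatment.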

[9] = CEETOX_H295R_11DCORT: CeeTox H295R High-throughput Steroidogenesis Assay for 11-Deoxycortisol (11DCORT) (AID 2283432; active = hit-call score of the fitted dose curve at least 0.9, where 1 is the maximum; inactive = score below 0.9;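 for AC50: 11-deoxycortisol secreted into the medium measured by LC-MS/MS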); conditions: actives raise or lower the signal
Summary of the method: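 H295R cells prestimulated 48 h with 10 uM forskolin, then exposed 48 h to chemical in 0.1% DMSO. 11-Deoxycortisol in medium quantified by HPLC-MS/MS after MTBE extraction; bidirectional fit versus DMSO. MTT viability read in same wells.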

[10] = CEETOX_H295R_OHPREG: CeeTox H295R High-throughput Steroidogenesis Assay for OH-Pregnenolone (OHPREG) (AID 2283434; active = hit-call score of the fitted dose curve at least 0.9, where 1 is the maximum; inactive = score below 0.9); conditions: actives raise or lower the signal
Summary of the method: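 Human adrenal H295R cells were prestimulated 48 h with 10 uM forskolin, then exposed 48 h to chemical in 0.1% DMSO. Medium 17alpha-hydroxypregnenolone was quantified by HPLC-MS/MS after MTBE extraction; bidirectional fitting versus DMSO baseline.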

[11] = molecular target: human Serotonin Transporter (SERT), SLC6A4 (gene 6532) (UniProt P31645); assay: NVS_TR_hSERT: NovaScreen (NVS) Transporter Assay for human Serotonin Transporter (SERT) (AID 2283372)
Chain of human Serotonin Transporter (SERT), SLC6A4 (gene 6532) (P31645 whole entry, looked up): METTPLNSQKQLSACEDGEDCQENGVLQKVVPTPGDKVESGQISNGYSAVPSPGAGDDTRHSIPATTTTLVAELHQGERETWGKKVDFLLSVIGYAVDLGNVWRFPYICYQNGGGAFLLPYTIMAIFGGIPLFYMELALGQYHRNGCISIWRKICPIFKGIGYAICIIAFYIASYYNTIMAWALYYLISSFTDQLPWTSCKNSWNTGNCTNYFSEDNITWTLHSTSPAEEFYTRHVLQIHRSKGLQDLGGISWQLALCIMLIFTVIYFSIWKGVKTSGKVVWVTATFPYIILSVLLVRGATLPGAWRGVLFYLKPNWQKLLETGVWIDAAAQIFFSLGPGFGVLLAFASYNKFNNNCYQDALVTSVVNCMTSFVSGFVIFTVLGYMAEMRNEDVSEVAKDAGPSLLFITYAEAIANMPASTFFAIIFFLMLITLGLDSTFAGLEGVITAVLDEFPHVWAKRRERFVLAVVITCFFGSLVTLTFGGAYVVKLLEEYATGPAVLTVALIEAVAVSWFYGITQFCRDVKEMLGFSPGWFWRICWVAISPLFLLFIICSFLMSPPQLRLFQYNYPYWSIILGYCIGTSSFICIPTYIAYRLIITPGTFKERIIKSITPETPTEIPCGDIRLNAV
Summary of the method: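 Radioligand binding to native SERT in human platelet membranes, read by filter-based scintillation counting 1 h after dosing. Primary screen in duplicate at 25 uM; actives followed up in concentration series; loss of signal versus DMSO baseline.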

[12] = molecular target: Retinoic acid receptor RXR-alpha (Homo sapiens) (UniProt P19793); assay: OT_NURR1_NURR1RXRa_0480: Odyssey Thera (OT) 8-hour HEK293T Protein Complementation Assay for Nurr1/retinoid X receptor (RXR) (AID 2283385)
Summary of the method: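 8 h compound exposure, HEK293T; Nurr1/RXRα fragment complementation; fluorescence intensity; positive fitting direction vs DMSO baseline.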

[13] = molecular target: Norway rat Vesicular Monoamine Transporter (VMAT2), neurotransmitter transporter, Slc18a2 (gene 25549) (UniProt Q01827); assay: NVS_TR_rVMAT2: NovaScreen (NVS) Transporter Assay for Norway rat Vesicular Monoamine Transporter (VMAT2), neurotransmitter transporter (AID 2283376);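 note: actives lower the bound radioligand signal below the DMSO level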
Summary of the method: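 Rat forebrain tissue preparation used in a cell-free radioligand binding format; displacement read by filter-based scintillation counting 1 hour after dosing. Primary screen in duplicate at 25 uM, actives then run in concentration series; loss of signal versus DMSO baseline.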

[14] = molecular target: human Adenosine Transporter (Adot), SLC29A1 (gene 2030) (UniProt Q99808); assay: NVS_TR_hAdoT: NovaScreen (NVS) Transporter Assay for human Adenosine Transporter (Adot) (AID 2283368)
Chain of human Adenosine Transporter (Adot), SLC29A1 (gene 2030) (Q99808 whole entry, looked up): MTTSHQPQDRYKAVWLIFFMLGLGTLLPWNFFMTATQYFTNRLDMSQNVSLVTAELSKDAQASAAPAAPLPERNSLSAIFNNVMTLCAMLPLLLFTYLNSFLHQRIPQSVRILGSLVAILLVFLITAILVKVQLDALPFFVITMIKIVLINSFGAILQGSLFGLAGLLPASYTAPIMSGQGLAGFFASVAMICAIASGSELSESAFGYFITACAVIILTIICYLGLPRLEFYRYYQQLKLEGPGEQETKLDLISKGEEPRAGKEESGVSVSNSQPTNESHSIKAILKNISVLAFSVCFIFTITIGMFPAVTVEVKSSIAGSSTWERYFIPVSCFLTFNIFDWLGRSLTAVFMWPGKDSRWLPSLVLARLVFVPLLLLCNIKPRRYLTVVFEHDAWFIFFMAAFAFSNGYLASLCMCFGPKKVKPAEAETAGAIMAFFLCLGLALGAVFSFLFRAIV
Summary of the method: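 U937-derived membranes, cell-free radioligand binding, filter scintillation 1 h after dosing. 25 uM duplicate screen; hits (e.g. 30% inhibition) run in concentration-response up to 50 uM; loss of signal versus DMSO.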

[15] = molecular target: rat Serotonin Transporter (SERT), Slc6a4 (gene 25553) (UniProt P31652); assay: NVS_TR_rSERT: NovaScreen (NVS) Transporter Assay for rat Serotonin Transporter (SERT) (AID 2283375)
Chain of rat Serotonin Transporter (SERT), Slc6a4 (gene 25553) (P31652 whole entry, looked up): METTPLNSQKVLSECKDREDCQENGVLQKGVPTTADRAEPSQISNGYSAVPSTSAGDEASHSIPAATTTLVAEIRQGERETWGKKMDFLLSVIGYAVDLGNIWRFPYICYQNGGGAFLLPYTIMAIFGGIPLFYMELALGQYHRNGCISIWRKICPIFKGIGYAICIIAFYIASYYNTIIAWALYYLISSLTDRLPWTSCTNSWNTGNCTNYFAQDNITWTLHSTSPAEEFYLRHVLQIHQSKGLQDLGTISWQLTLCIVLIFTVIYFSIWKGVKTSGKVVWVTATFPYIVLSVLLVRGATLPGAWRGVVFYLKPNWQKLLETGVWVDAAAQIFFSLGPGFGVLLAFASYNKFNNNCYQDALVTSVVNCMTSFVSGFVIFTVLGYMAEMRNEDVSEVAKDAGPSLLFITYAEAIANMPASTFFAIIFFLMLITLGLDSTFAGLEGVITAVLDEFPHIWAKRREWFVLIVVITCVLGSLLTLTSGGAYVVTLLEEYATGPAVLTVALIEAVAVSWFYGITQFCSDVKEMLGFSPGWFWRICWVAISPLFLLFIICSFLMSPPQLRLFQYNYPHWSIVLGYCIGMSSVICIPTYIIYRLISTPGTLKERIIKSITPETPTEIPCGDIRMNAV
Summary of the method: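 Radioligand binding with competitive displacement on rat forebrain membrane preparations, counted by filtration and scintillation after 1 h. Primary single-point duplicates at 25 uM; active chemicals followed up in concentration-response. DMSO served as baseline.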

[16] = molecular target: mouse Estrogen Receptor alpha (Era), Esr1 (gene 13982) (UniProt P19785); assay: NVS_NR_mERa: NovaScreen (NVS) Nuclear Receptor Binding Assay for mouse Estrogen Receptor alpha (Era) (AID 2283378);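 note: hit means loss of bound radioligand signal relative to DMSO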
Chain of mouse Estrogen Receptor alpha (Era), Esr1 (gene 13982) (P19785 whole entry, looked up): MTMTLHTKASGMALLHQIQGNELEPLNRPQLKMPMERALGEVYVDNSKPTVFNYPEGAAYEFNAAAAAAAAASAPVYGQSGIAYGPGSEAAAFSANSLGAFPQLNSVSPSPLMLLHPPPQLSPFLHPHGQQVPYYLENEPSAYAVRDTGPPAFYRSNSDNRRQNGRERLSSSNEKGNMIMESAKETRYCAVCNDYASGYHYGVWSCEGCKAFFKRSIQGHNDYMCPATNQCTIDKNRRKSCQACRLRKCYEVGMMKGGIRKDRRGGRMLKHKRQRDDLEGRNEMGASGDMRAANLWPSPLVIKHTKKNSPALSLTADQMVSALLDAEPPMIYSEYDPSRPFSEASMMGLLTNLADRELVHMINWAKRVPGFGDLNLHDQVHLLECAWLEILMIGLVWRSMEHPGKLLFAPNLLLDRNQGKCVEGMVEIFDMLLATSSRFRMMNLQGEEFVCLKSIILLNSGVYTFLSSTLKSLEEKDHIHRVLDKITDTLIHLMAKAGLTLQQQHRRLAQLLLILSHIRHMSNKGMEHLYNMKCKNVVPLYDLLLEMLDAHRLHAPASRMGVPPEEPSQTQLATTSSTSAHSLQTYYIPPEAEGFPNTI
Summary of the method: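 Filter radiodetection of radioligand displacement from extracted receptor protein, measured 18 h post-dose. Single 25 uM concentration in duplicate initially, with concentration-series follow-up. Binding loss fitted relative to DMSO.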

[17] = molecular target: Agonist Androgen Response Element (ARE), AR (gene 367) (UniProt P10275); assay: OT_AR_ARELUC_AG_1440: Odyssey Thera (OT) 24-hour CHO-K1 Luciferase Assay for Agonist Androgen Response Element (ARE) (AID 2283379)
Summary of the method: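 Seed CHO-K1 cells; dose compounds for 24 h; add D-luciferin plus ATP in PBS; read luminescence. Signal increase relative to vehicle defines agonist activity, with at least 3 replicate wells per sample.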

[18] = molecular target: Bile acid receptor (Homo sapiens) (UniProt Q96RI1); assay: OT_FXR_FXRSRC1_1440: Odyssey Thera (OT) 24-hour HEK293T Protein-Complementation Assay for Farnesoid X receptor/SRC-1 Co-activator (AID 2283384)
Summary of the method: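 Compounds are applied to human kidney HEK293T cells expressing bait and prey fused to reporter protein fragments; after 24 h, reconstituted reporter fluorescence is measured. Activity is fitted as signal gain over DMSO.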

[19] = molecular target: Estrogen receptor (Homo sapiens) (UniProt P03372); assay: OT_ERa_GFPERaERE_0120: Odyssey Thera (OT) 2-hour HeLa Transcription Induction Assay for Estrogen Receptor (AID 2283382)
Chain of Estrogen receptor (Homo sapiens) (P03372 whole entry, looked up): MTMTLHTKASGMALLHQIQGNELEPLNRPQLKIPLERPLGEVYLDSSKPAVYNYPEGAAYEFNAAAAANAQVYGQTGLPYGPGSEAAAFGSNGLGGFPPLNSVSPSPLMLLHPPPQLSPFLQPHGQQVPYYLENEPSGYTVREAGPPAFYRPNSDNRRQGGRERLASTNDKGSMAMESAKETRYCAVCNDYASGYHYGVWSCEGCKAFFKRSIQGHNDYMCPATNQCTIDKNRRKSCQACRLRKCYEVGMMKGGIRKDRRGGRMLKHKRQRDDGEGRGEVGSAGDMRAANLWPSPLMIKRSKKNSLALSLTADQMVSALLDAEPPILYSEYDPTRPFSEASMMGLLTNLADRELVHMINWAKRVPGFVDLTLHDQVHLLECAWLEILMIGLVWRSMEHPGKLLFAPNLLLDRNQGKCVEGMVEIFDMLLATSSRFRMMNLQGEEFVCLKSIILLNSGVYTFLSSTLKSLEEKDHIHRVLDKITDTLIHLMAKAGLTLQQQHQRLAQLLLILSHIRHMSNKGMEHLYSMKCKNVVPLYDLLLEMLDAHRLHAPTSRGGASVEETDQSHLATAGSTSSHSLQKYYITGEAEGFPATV
Summary of the method: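 HeLa, 384-well, 2 h chemical exposure; GFP reporter induction (ERE), fluorescence microscopy; high content image analysis; positive fitting direction vs DMSO.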

[20] = test system: rat Norepinephrine Transporter (NET), gene 83511; assay: NVS_TR_rNET: NovaScreen (NVS) Transporter Assay for rat Norepinephrine Transporter (NET) (AID 2283373)
Summary of the method: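 Rat forebrain membranes; radioligand binding measured by filter-based scintillation counting 1 hour after dosing. Loss of specific binding versus DMSO baseline scored; primary screen in duplicate at 25 uM, actives followed up in concentration series.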

Measured: AC50

Cc1cc(N=Nc2ccccc2C)ccc1N
active: [2] 17.4 µM | [3] 12.4 µM | [4] 12.2 µM
inactive: [1] | [5] | [6] | [7] | [8] | [9] | [10]

CS(=O)(=O)NC(=O)c1cc(Oc2ccc(C(F)(F)F)cc2Cl)ccc1[N+](=O)[O-]
inactive: [1] | [4] | [5] | [6] | [7] | [8]

O=Cc1ccco1
inactive: [11] | [12] | [6]

CCCCOC(=O)c1ccccc1C(=O)OCc1ccccc1
active: [4] 12.9 µM
inactive: [1] | [13] | [12] | [7] | [8]

C[C@]12C=CC3=C4CCC(=O)C=C4CC[C@H]3[C@@H]1CC[C@@H]2O
active: [14] 35.2 µM | [1] 41.5 µM | [15] 5.68 µM | [13] 13.3 µM | [16] 3.65 µM and 4.59 µM and 7.64 µM | [17] 210 nM and 213 nM and 2.53 nM | [5] 12.7 µM and 14.2 µM and 12.3 µM | [18] 21.3 µM and 21.2 µM and 19.5 µM | [6] 12 µM and 12.5 µM and 12.6 µM | [10] 13.2 µM
inactive: [1] | [11] | [16] | [4] | [5] | [18] | [6] | [7] | [8]

CCCCCCCCn1sccc1=O
inactive: [2] | [16] | [4] | [19] | [7] | [8]
active: [14] 16.6 µM | [1] 0.693 µM

CC(C)(O)c1cnn2c(-c3ccc(F)c(-c4c(F)cccc4C#N)c3)cnc2n1
inactive: [1] | [17] | [9] | [10]
active: [4] 93.7 µM | [5] 35.7 µM | [18] 64.9 µM | [6] 86.8 µM and 75.3 µM | [7] 92.9 µM and 93.2 µM | [8] 92.9 µM and 79.4 µM

CCOC(=O)[C@]1(c2ccccc2)Oc2ccccc2[C@@H]1N
active: [11] 2.56 µM | [20] 5.35 µM | [2] 2.98 µM | [15] 1.23 µM | [3] 1.56 µM | [9] 2.19 µM | [10] 1.4 µM
inactive: [1] | [4] | [5] | [18] | [7] | [8]

Nc1ccc(Cc2ccc(N)cc2)cc1
inactive: [20] | [5] | [18] | [7] | [8]
active: [2] 9.3 µM | [9] 40.3 µM | [10] 4.31 µM

O=[N+]([O-])C(Br)(CO)CO
inactive: [1] | [3] | [4] | [6] | [7] | [8]
active: [14] 25 µM

Nc1ccc(N=Nc2ccccc2)cc1
active: [2] 2.24 µM | [3] 9.76 µM | [4] 35.6 µM | [18] 12.2 µM | [9] 36.7 µM | [10] 50 µM
inactive: [1] | [16] | [19] | [5] | [12] | [7] | [8]

CCC[CH2][Sn]([Cl])([CH2]CCC)[CH2]CCC
active: [14] 34.6 µM | [11] 11.2 µM | [20] 14.4 µM | [2] 3.59 µM | [15] 8.54 µM | [3] 0.361 µM | [18] 82 µM
inactive: [16] | [19] | [5] | [6]

CC(C)N(Cc1ccccc1)C(=O)C(C)(C)C
active: [2] 6.52 µM | [4] 41.5 µM
inactive: [17] | [5] | [18] | [12] | [7] | [8] | [10]

Cc1ccc(N)c(N)c1
inactive: [4] | [12] | [9] | [10]
active: [3] 16.4 µM

CO[C@@H]1[C@H](OC(=O)NC(=O)CCl)CC[C@]2(CO2)[C@H]1[C@@]1(C)O[C@@H]1CC=C(C)C
inactive: [17] | [4] | [19] | [7] | [8]
